# Among all 310,000 compounds or so, about 14,000 (4.5%) showed an effect of 50% or more. The effect is printed as a negative number. Only a selection was taken, and strong results are over-represented in it overall.
# Target: human ether-à-go-go-related gene (hERG) potassium channel (human, UniProt Q12809)
# Experiment: primary screen, population patch clamp on CHO cells stably expressing hERG; higher = less effect of the substance
# 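Further: peak tail current of the secondary pulse compared with the same well before compound.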
# Sequence of human ether-à-go-go-related gene (hERG) potassium channel (Q12809 whole entry, looked up): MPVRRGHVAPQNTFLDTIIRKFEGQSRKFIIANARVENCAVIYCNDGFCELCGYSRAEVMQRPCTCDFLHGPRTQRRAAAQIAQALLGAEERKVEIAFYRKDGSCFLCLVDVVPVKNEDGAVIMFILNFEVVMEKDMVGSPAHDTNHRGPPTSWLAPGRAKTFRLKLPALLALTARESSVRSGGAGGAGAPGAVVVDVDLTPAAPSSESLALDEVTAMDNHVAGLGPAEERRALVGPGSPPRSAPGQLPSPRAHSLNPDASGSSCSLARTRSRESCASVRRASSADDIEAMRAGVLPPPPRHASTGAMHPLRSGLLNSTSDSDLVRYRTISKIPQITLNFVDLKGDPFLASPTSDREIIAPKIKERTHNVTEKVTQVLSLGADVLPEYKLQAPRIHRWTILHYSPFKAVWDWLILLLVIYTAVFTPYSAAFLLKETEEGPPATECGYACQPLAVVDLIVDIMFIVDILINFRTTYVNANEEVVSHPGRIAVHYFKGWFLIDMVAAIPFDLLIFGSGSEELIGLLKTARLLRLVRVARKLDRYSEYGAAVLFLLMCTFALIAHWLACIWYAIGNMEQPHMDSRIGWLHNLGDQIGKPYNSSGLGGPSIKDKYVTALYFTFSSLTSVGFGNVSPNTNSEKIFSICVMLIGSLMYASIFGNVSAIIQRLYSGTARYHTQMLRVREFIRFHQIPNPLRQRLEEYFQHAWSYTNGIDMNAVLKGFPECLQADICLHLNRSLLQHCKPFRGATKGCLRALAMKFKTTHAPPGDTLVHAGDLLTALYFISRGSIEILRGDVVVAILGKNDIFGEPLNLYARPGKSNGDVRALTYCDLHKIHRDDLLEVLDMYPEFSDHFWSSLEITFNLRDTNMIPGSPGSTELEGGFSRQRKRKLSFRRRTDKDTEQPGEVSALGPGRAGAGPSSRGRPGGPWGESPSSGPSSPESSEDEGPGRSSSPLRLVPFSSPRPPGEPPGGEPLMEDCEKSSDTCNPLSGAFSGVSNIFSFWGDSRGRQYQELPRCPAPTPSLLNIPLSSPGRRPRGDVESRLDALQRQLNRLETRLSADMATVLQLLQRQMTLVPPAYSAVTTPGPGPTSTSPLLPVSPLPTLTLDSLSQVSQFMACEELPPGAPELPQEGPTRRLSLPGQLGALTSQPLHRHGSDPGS
row,SMILES,"hERG current change (%, negative = inhibition) at 10uM [%]"
1,N#Cc1ccccc1NC(=O)CSC1=Nc2ccccc2C2CC=NN12 (stereo not shown),1.95
2,O=C(O)CCC(=O)NCc1ccc(F)cc1,-7.12
3,COc1ccccc1NC(=O)CC1CCCC1,15.4
4,COc1ccccc1CNC(=O)C(C)n1nc(C)c2c(C)n(-c3ccccc3)nc2c1=O (stereo not shown),-0.0415
5,CN(C)c1ccc(CNc2ccc3c(c2)ncn3C(C)(C)C)cc1,-27.2
6,O=C(CNC(=O)c1ccccc1)OCc1nnc(-c2ccc(Cl)cc2)o1,-10.4
7,CCN(CC)C(=O)C1CCCN(c2ccccc2[N+](=O)[O-])C1 (stereo not shown),-1.67
8,C=CCc1ccccc1OCC(O)CN1CCN(c2ccc(OC)cc2)CC1.Cl (stereo not shown),-66.5
9,O=C(Nc1cccc(-n2cnnn2)c1)c1cccnc1,4.53
10,O=S(=O)(c1ccc2c(c1)OCCO2)N1CCC(n2cnc3cc(F)ccc32)CC1,-62.4
11,O=C(CN1CCN(S(=O)(=O)c2ccc(Cl)cc2)CC1)NCC1(N2CCOCC2)CCCCC1,-39.3
12,COc1ccc(Cc2c(O)nc(SCC(=O)NC34CC5CC(CC(C5)C3)C4)[nH]c2=O)cc1,4.4
13,O=C(NCCCn1ccnc1)c1noc2c1CCc1ccccc1-2,-45.9
14,CN=C1S/C(=C/c2cn(CC(=O)OC)c3ccccc23)C(=O)N1C,11.1
15,Cc1cc(NCc2ccccc2)c2ccccc2n1.Cl,-67.5
16,O=C1Nc2ccc(Br)cc2C(c2ccc(Cl)cc2)=NC1O (stereo not shown),-56.5
17,CC(=O)c1ccc(NC(=O)CSc2ccc3nnc(-c4cccnc4)n3n2)cc1,-28.8
18,Cc1cc2n(n1)C(c1sccc1C)Nc1ccccc1-2 (stereo not shown),-15.9
19,COc1ccc2cc3cc(C(=O)N4CCN(c5ccccc5)CC4)oc3nc2c1,13.2
20,O=C(CSc1nnc(-c2cccnc2)n1-c1ccc(F)cc1)NCc1ccc2c(c1)OCO2,-72.5
21,Cc1ccc(OCCn2c(=O)sc3ccccc32)cc1,4.98
22,CCN1CCN(C/C(C)=C/c2ccccc2)CC1,4.72

row,SMILES,"hERG current change (%, negative = inhibition) at 10uM [%]"
1,CC(=O)N1CCN(Cc2nc3cc(NC(=O)c4ccc(Cl)cc4)ccc3n2C)CC1,-65.8
2,CN(CCO)CC(O)CN(c1ccccc1)c1ccccc1.Cl (stereo not shown),-52.1
3,COc1nc(N/N=C/c2cc3c(cc2Br)OCO3)nc(N2CCOCC2)n1,-27.8
4,Cn1nccc1CNC(=O)c1ccnn1C,14.9
5,O=C(c1ccc2c(c1)OCO2)C1CCCN(Cc2cn[nH]c2-c2ccccc2)C1 (stereo not shown),-72.2
6,CCN(CC)CCNC(=O)Cn1c(C)cc2ccccc2c1=O,1.83
7,COc1ccc(CNc2ccc3c(c2)nc(C)n3C)cc1,-31.9
8,Cc1cc(C)cc(NC(=O)C2CCC(CNC(=O)[C@@H]3Cc4ccccc4CN3)CC2)c1 (stereo partly shown),0.322
9,O=C(NCc1ccc(Cl)cc1)c1cc2c(s1)CS(=O)(=O)C2,-15.1
10,COc1ccc(NC(=O)CN2CCN(C3c4ccccc4-c4ccccc43)CC2)c(OC)c1,-10.5
11,CCn1cc(C(=O)NCCCN(CC(C)C)CC(C)C)c(=O)c2cc(S(=O)(=O)N(C)C3CCCCC3)ccc21,-69.6
12,O=c1c2cnn(-c3ccccc3)c2ncn1Cc1ccco1,-7.57
13,N#Cc1ccccc1OCC(=O)Nc1ccc2c(c1)OCCCO2,3.08
14,CC(CCc1ccccc1)NC(=O)CN1CCc2ccccc2C1 (stereo not shown),-22.4
15,COc1ccc(N2CCN(C(=O)C(=O)c3cn(CC(=O)N4CCOCC4)c4ccccc34)CC2)cc1,2.05
16,O=c1cc(CSc2ccc(Cl)cc2)nc(-c2ccccc2)[nH]1,-59.7
17,CN(Cc1ccccc1)C(=S)Nc1ccc2nc3n(c(=O)c2c1)CCCCC3,-78.1
18,COc1ccccc1OCc1nc(C#N)c(NCCCn2ccnc2)o1,6.7
19,O=c1c2ccccc2nc(-c2ccc(Cl)cc2)n1C1CCS(=O)(=O)C1 (stereo not shown),-2.23
20,COc1ccc(CC(=O)Nc2ccc(-c3csc(C)n3)cc2)cc1,7.89
21,Cc1ccccc1NC(=O)Cc1nc(COC(=O)c2cccc(O)c2)cs1,-17.7
22,O=C(Cn1nc(CNc2ccc(Cl)cc2)[n+]2c1CCCCC2)c1ccccc1.[Br-],9.17

row,SMILES,"hERG current change (%, negative = inhibition) at 10uM [%]"
1,O=C(Cn1cnc2c(oc3nc4c(cc32)CCCC4)c1=O)Nc1cccc(Cl)c1,16.2
2,CCc1ccc(S(=O)(=O)NCc2cn3ccccc3n2)s1,-11
3,CCOC(=O)c1cnc2ccc(C(=O)OC)cc2c1Nc1ccc(C(=O)O)cc1.Cl,5.66
4,COc1ccc(C(=O)NNC(=O)CCn2nnc(-c3ccc(Cl)cc3)n2)cc1OC,19
5,CC1(C)NC(=O)N(CC(=O)N2CCN(c3ccc([N+](=O)[O-])cc3)CC2)C1=O,-66.1
6,Cc1ccc(S(=O)(=O)N(Cc2ccc(Cl)cc2)c2ccccc2C(=O)NCc2ccco2)cc1,-10.8
7,CCC(/C=C1\Sc2ccc(OC)cc2N1CC)=C\c1sc2ccc(OC)cc2[n+]1CCCS(=O)(=O)[O-],15
8,Cc1ccc2c(c1)NC(=O)C(CC(=O)NCCN(CC(C)C)CC(C)C)O2 (stereo not shown),-24.7
9,Cc1cccc(N2CCN(C(=O)Cn3cccc3C(=O)c3ccccc3)CC2)c1C,-17.2
10,O=C(O)C(=O)O.O=S(=O)(c1ccc(F)cc1)N1CCN(CC(O)COc2ccccc2F)CC1 (stereo not shown),-14.5
11,COc1cccc(CN2CCC(n3nccc3NC(=O)C3CC3)CC2)c1,-44.7
12,CC1c2cccn2CCN1S(=O)(=O)c1ccc(F)cc1 (stereo not shown),-52.3
13,O=C(CN1C(=O)NC(c2ccccc2)(c2ccccc2)C1=O)N1CCN(c2ccccc2F)CC1,-17.4
14,COCCN(C(=O)c1cc2c(s1)CCCCC2)c1c(N)n(CC(C)C)c(=O)[nH]c1=O,3.04
15,COc1cccc(C2=CC(c3ccccc3)n3ncnc3N2)c1 (stereo not shown),-2.39
16,Cc1ccccc1CNC(=O)Nc1cccs1,3.67
17,CCOc1ccnc(OCC)c1Br,28.3
18,O=C(OCc1nnc(-c2ccc([N+](=O)[O-])cc2)o1)C1CCN(C(=O)c2ccc(F)cc2)CC1,-76
19,COc1ccc(C2N(C(=O)c3ccccc3)CCN2C(=O)c2ccc(C)cc2)cc1 (stereo not shown),-24.9
20,CCc1nnc(NC(=O)C2CCN(c3cnccn3)CC2)s1,4.24
21,CC(NC(=O)c1cccs1)C(c1cccs1)N1CCN(Cc2ccccc2)CC1 (stereo not shown),-72.7
22,Cc1nc2cc(C(F)(F)F)ccc2n1C1CCN(CC(=O)N2CCOCC2)CC1,-44.4

row,SMILES,"hERG current change (%, negative = inhibition) at 10uM [%]"
1,Cc1onc(-c2ccccc2)c1C(=O)NC(C)C1CCCO1 (stereo not shown),10.5
2,COc1ccc(NC(C)=O)cc1NC(=O)CN1CCN(C2c3ccccc3-c3ccccc32)CC1,3.55
3,C=CCSc1nnc(-c2sc(-c3ccccc3)nc2C)n1C,-33.6
4,O=C(COC(=O)c1ccc([N+](=O)[O-])cc1)Nc1cccnc1Cl,-1.85
5,O=C(c1ccccc1)c1ccc(N2CCN(C(=O)c3cccc(F)c3F)CC2)c(F)c1,-37.9
6,C[N+]1(CCC(C(N)=O)(c2ccccc2)c2ccccc2)CCCCC1.[Br-],10.7
7,CCOC(=O)N1CCN(CC(=O)Nc2cccc(Br)c2)CC1,-18.9
8,CC1CN(CCc2ccccc2)c2nc3c(c(=O)n(C)c(=O)n3C)n2C1 (stereo not shown),-33.9
9,COc1ccccc1CC(=O)Nc1c[nH]c(=O)[nH]c1=O,38.8
10,Cc1ccc2nc(/C(C#N)=C\c3ccc(Oc4ccc([N+](=O)[O-])cn4)cc3)[nH]c2c1,1.61
11,COc1ccc(OC)c(N(CC(=O)Nc2cccnc2)S(=O)(=O)c2ccc(OC)c(OC)c2)c1,-17.9
12,Cc1n[nH]c(C)c1S(=O)(=O)N(C)Cc1ccco1,2.13
13,O=C(CCN1C(=O)c2ccccc2C1=O)Nc1sc2c(c1C(=O)NCc1ccco1)CCCC2,-13.2
14,O=C(CN1CCCN(S(=O)(=O)c2ccc(F)cc2)CC1)Nc1c(Cl)cccc1Cl,-27.1
15,COc1ccc(N2CCN(CC(O)c3c[nH]c4ccc(OC)cc34)CC2C)cc1 (stereo not shown),-68.1
16,CC(c1nnc(SCC(=O)N2CC(=O)Nc3ccccc32)n1Cc1ccccc1)N(C)C (stereo not shown),5.73
17,Cc1nc2nc(C)c(CCC(=O)N3CCOCC3)c(C)n2n1,-21
18,CN(CC(=O)Nc1ccc(F)cc1)C(=O)COC(=O)CSc1ccc(F)cc1,-16
19,Cc1ccc(-c2cc(C(=O)O)c3cc(Br)ccc3n2)s1,16.7
20,CCC(C)Sc1cccc(-c2nc3cc(C)ccn3c2NCc2ccccc2)c1.O=C(O)C(F)(F)F (stereo not shown),4.02
21,N#Cc1nc(COc2ccccc2)oc1NCCCn1ccnc1,-50
22,COc1cccc(OCC(O)CN2CCC(Cc3ccccc3)CC2)c1.Cl (stereo not shown),-70.4

# — PMC4336329 (PLoS ONE, 2015)
